PubChem BioAssay (NCATS)
Inconclusive results are not listed. A number with no mark means an inactive call. Calls come from the whole dose curve; as a rule, active = well fitted inhibition curve with a large enough effect; inconclusive = small, poorly fitted or top-dose-only effect; inactive = flat fitted curve, though single readings scatter.

target: Calcium and integrin-binding protein 1 (Homo sapiens) (UniProt Q99828); experiment: Primary qHTS for Identification of Calcium Integrin Binding Protein 1 (CIB1) Competitor (AID 1508620); conditions: CIB1-GST / FITC-alphaIIb peptide fluorescence polarization; series mostly up to 114 µM; activity change, negative = inhibition: at the top concentration;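 note: GST tagged CIB1 binding a fluorescein labelled alphaIIb integrin peptide tracer; top concentration of the series differs between compounds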
Sequence (Q99828 whole entry, looked up): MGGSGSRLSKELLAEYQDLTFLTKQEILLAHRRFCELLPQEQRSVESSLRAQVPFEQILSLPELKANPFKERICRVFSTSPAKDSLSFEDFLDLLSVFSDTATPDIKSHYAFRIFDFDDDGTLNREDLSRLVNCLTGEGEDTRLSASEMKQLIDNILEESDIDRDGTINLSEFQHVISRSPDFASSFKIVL
Method in brief: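 Fluorescence polarization competition: CIB1-GST (1 uM final) preincubated with compound 15 min at room temperature, then FITC-labeled alphaIIb peptide (100 nM final) added for another 15 min. Polarization read at Ex 480/Em 540.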
% is set by controls: 0 for no effect and ±100 for the full control effect.

SMILES	activity change, negative = inhibition [%]
CC[C@@H](C)Nc1cc(C(=O)NC2CC3CCC(C2)N3c2ccc(C(=O)C3CC3)cn2)c(C)cc1C(N)=O (stereo partly drawn)	-1.89
O=C(Nc1ccc(C(F)(F)F)cn1)N1CCN(c2ncccc2C(F)(F)F)CC1	6.47
Cc1ccc(C)c(-c2cc(C(F)(F)F)nn2-c2ccc(S(N)(=O)=O)cc2)c1	-3.77
